Source: PubChem BioAssay (Tox21)
Active and inactive are the calls of the source. Calls follow the shape of the full dose curve.

Test: qHTS assay to identify small molecule agonists of the estrogen related receptor (ERR) signaling pathway from Tox21 library (AID 1224849); also: nearly all actives have a fitted effect of over 15% in size
Details: ERR reporter cell line, ONE-Glo luciferase, 18 h; series mostly up to 92.4 µM; activity change, positive = activation: at the top concentration
Excerpt: National Center for Advancing Translational Sciences [NCATS]
NIH Chemical Genomics Center [NCGC]
U.S. Environmental Protection Agency [EPA]
National Institutes of Environmental Health Sciences [NIEHS]
National Toxicology Program [NTP]
Estrogen related receptors (ERRs), the first orphan nuclear receptors discovered, play an important role in the control of cellular energy metabolism. ERRs are required for high-energy production in response to the environmental challenges. ERR-alpha was also identified as an adverse marker for breast cancer progression; ERR-alpha-positive tumors have a poor prognosis. To screen and to identify environmental compounds that perturb the ERR signaling pathways could provide valuable information for potential therapeutic or preventive measures in the treatment of metabolic disease. For identifying ERR agonists, ERR cell line (provided by NTP) has been used to screen Tox21 10K library.
The ERR cells were dispensed at 2,000 cells/5 ul/well in 1536-well white plates using a Multidrop dispenser. After the assay plates were incubated at a 37 C/5% CO2 incubator for 6 hours, 23 nL of compounds dissolved in DMSO, positive and negative controls or DMSO only was transferred to the assay plate by a pin tool. The plates were incubated at 37 C for 18 hours. 4 ul/well of One-Glo reagent was added into the assay plates using a Flying Reagent Dispenser. After 30-minute incubation at room temperature, the luminescence intensity in the plates was measured using a ViewLux plate reader.
% is scaled to controls: 0 for no effect and ±100 for the full control effect.

SMILES | outcome | activity change, positive = activation
CC(C)(Oc1ccc(CCNC(=O)c2ccc(Cl)cc2)cc1)C(=O)O | inactive | 
O=C1C(c2[nH]c3ccccc3c2O)=Nc2ccccc21 |  | 1.92% (inactive)
NCCNCCN | inactive | 
CCc1ccccc1CC | inactive | 
CC1(C)S[C@@H]2[C@H](NC(=O)COc3ccccc3)C(=O)N2[C@H]1C(=O)O | inactive | 
CCO[Si](CCCN)(OCC)OCC | inactive | 
CC(=O)OCc1ccco1 | inactive | 
CC(C)CC(=O)CC(C)CC(C)C (stereo not given) | inactive | 
CC(C)(C#N)c1cc(Cn2cncn2)cc(C(C)(C)C#N)c1 | inactive | 
CC(CCl)OP(=O)(OC(C)CCl)OC(C)CCl (stereo not given) |  | -7.27% (inactive)
COc1ccc(OC)cc1 | inactive | 
COC(=O)c1cccnc1 | inactive | 
CN(C)CCOC(=O)COc1ccc(Cl)cc1 | inactive | 
O=C1c2ccccc2CCc2ccccc21 | inactive | 
CCOCC(=O)O | inactive | 
C=CC(=O)OCCC(=O)O |  | 9.01% (inactive)
OCc1ccccc1 | inactive | 
Cc1ccc([N+](=O)[O-])cc1S(=O)(=O)O | inactive | 
CN(C)c1ccc(Cc2ccc(N(C)C)cc2)cc1 | inactive | 
CC(=O)CC(C)(C)O | inactive | 

SMILES | outcome | activity change, positive = activation
Cc1ccc(C(C)C)c(O)c1 | inactive | 
CC1(C)NC(=O)NC1=O | inactive | 
O=C(O)c1ccc(C(=O)O)c(C(=O)O)c1 | inactive | 
O=C(O)CCCCCCCCC(=O)O | inactive | 
O=C(O)c1cc2ccccc2cc1O | inactive | 
O=S(=O)(O)c1ccc(N=Nc2c(O)ccc3cc(S(=O)(=O)O)ccc23)cc1 | inactive | 
CCNc1cccc(C)c1 | inactive | 
Cc1ccc2ncccc2c1 | inactive | 
O=S(=O)(O)c1ccccc1 | inactive | 
C=C(C)CNCC | inactive | 
CC(=O)CCC=C(C)C | inactive | 
Cc1ccc(S(=O)(=O)N=C=O)cc1 | inactive | 
CCCOC(=O)c1ccccc1 | inactive | 
N#Cc1ccccc1 | inactive | 
O=C1CCCC1 | inactive | 
CCCCCC(=O)O | inactive | 
O=C(O)Cn1c(=O)n(Cc2ccc(Br)cc2F)c(=O)c2ccc(Cl)cc21 | inactive | 
CC(C)c1cccc(C(C)C)c1 | inactive | 
CC(=O)OC1CC(C)OC(C)O1 (stereo not given) | inactive | 
NCCCCCCN | inactive | 
